# ± gives the standard deviation of the averaged measurements.
# Columns and labels:
# Details in all cases: concentration: 10 µM; 24 h
# HCC1569 [1] = assay: cell number relative to DMSO (% of DMSO); higher = more cells (less growth inhibition / toxicity)
# Procedure, shortened: (§1)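 Treatment: HCC1569 and TDF cells, 800 per well in 384-well plates with RPMI and 10% FBS, were given compounds at 10 µM for 24 h at 37 °C, in triplicate. Readout: after 3.7% formaldehyde fixation, cells were stained with a rabbit anti-H1.0 antibody, an AlexaFluor 647 secondary and DAPI. Reported values are H1.0 nuclear intensity or cell number as percent of the plate control, taken as the median of replicates, with positional smoothing for HCC1569.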
# TDF [2] = assay: as above
# Procedure, shortened: as §1
# TDF [3] = assay: H1.0 immunofluorescence intensity relative to DMSO (% of DMSO); higher = stronger H1.0 induction, active = 120 or more
# Procedure, shortened: as §1
# HCC1569 [4] = assay: H1.0 immunofluorescence intensity relative to DMSO (% of DMSO); higher = stronger H1.0 induction, active = 140 or more
# Procedure, shortened: as §1
# 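Throughout, for H1.0 immunofluorescence intensity relative to DMSO: TDF is a line of transformed human dermal fibroblasts of mesenchymal origin.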
# 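Throughout, for cell number relative to DMSO: TDF denotes transformed human dermal fibroblasts of mesenchymal origin.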
Structure (SMILES),cell number (HCC1569 [1]),cell number (TDF [2]),H1.0 immunofluorescence intensity (TDF [3]),H1.0 immunofluorescence intensity (HCC1569 [4])
CC1OC(Oc2c(-c3cc(O)c(O)c(O)c3)oc3cc(O)cc(O)c3c2=O)C(O)C(O)C1O (stereo unspecified) [Myricitrin],103,101,94.8 (inactive),83.5 (inactive)
Cn1c(=O)c2c(ncn2Cc2ccc(C(C)(C)C)cc2)n(C)c1=O,81.6,71.4,106 (inactive),154 (active)
CNCCCC12CCC(c3ccccc31)c1ccccc12.Cl [Maprotiline hydrochloride],97.8,102,106 (inactive),99.1 (inactive)
"CC=C1C2C=C(C)CC1(N)c1ccc(=O)[nH]c1C2 (single isomer, unassigned; (-)) [(-)-Huperazine]",98.2,100,98.9 (inactive),84.1 (inactive)
C#CC1(O)CCC2C3CCC4=CC(=O)CCC4C3CCC21CC (stereo unspecified) [Levonorgestrel],100,91.5,99.8 (inactive),98.5 (inactive)
O=C(C=Cc1ccc(O)c(O)c1)OC(Cc1ccc(O)c(O)c1)C(=O)O (stereo unspecified) [Rosmarinic acid],104 ± 2.8,101 ± 6.3,97.7 (inactive),98.7 (inactive)
CS(=O)(=O)O.Cc1c(O)cccc1C(=O)NC(CSc1ccccc1)C(O)CN1CC2CCCCC2CC1C(=O)NC(C)(C)C (stereo unspecified) [Nelfinavir mesylate],102,112,90.6 (inactive),116 (inactive)
NC(=O)c1ncn(C2OC(CO)C(O)C2O)n1 (stereo unspecified) [Ribavirin],97.5 ± 3,105 ± 3.3,94.5 (inactive),112 (inactive)
O[C@@H]1[C@@H](O)[C@H](OC/C=C/c2ccccc2)O[C@H](CO[C@@H]2OC[C@H](O)[C@H](O)[C@H]2O)[C@H]1O,97,103,100 (inactive),90.3 (inactive)

# From the supplement of paper PMC7156485
